This is an account of results in PubChem BioAssay.

Assay [1] is described as follows: compounds binding Alexa647 anti-His antibody – biochemical, small-molecule microarray, 635 nm fluorescence, artefact control for SMM control protein annotation, primary screen (AID 1128).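 Further: score merges feature fluorescence with signal-to-noise for each printed compound spot.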 Conditions: higher = more signal.
The subject of assay [2] is Human papillomavirus type 1a E7 protein (residues 1-88). In words: HPV1a E7 small-molecule binders, primary screen, biochemical, small-molecule microarray, residues 1-88, 635 nm (AID 1129). The note with it: small-molecule microarray binding, fluorescence 635 nm; higher = more signal.
Assay [3] deals with Focal adhesion kinase 1 (Homo sapiens) (UniProt Q05397). The assay is described as follows: PTK2 protein binding on printed compound slides – biochemical, small-molecule microarray, 635/667 nm fluorescence, BSA, DTT, primary screen (AID 1130).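 Further: composite of spot emission at 667 nm and signal to noise over triplicate slides.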 The note with it: 635 nm fluorescence, higher = more signal.
In assay [4] the test system is Fibrinogen (Alexa647-labelled). In words: Alexa647-fibrinogen binding to printed small molecules – biochemical, small-molecule microarray, 635/667 nm fluorescence, artefact control for SMM control-protein annotation, profiling panel (AID 1131).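 Further: z-score merges 667 nm fluorescence with per-spot signal-to-noise over triplicate slides.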 The note with it: fibrinogen-A647 binding fluorescence, higher = more signal.
Assay [5] addresses Follistatin (Homo sapiens) (UniProt P19883). In words: FST protein binding to printed compounds – biochemical, small-molecule microarray, 635/667 nm fluorescence, primary screen (AID 1132). Conditions: 635 nm fluorescence, higher = more signal.
For assay [6], the target named is Fibroblast growth factor 2 (Homo sapiens) (UniProt P09038). In words: basic fibroblast growth factor binding to printed compounds – biochemical, small-molecule microarray, 635/667 nm fluorescence, primary screen (AID 1133). Conditions: FGF2, fluorescence 635/667, higher = more signal.
Assay [7] in a line: JC-1 mitochondrial potential readout, lung cancer cells – cell-based, A549, JC-1 fluorescence, basal, 24 h, 100 nL, profiling panel (AID 1138).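 Further: A549 lung adenocarcinoma cells under basal conditions with no added stimulus; test concentration not given here.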 Conditions: higher = more signal.
The test system of the next assay is Lefty1. The assay is described as follows: Lefty1 protein binding to printed compounds – biochemical, small-molecule microarray, 635/667 nm fluorescence, primary screen (AID 1139). The note with it: fluorescence 635/667, higher = more signal.
Assay [8] deals with wheat germ agglutinin (Triticum aestivum), Alexa647-labelled. In words: Alexa647-WGA lectin binding to printed small molecules – biochemical, small-molecule microarray, 635/667 nm fluorescence, artefact control for SMM control-protein annotation, profiling panel (AID 1140).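 Further: score merges 667 nm feature emission with signal to noise over triplicate slides.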 Conditions: WGA-A647 binding, 635 nm fluorescence, higher = more signal.
The target of assay [9] is Luciferin 4-monooxygenase (Photinus pyralis) (UniProt P08659). In words: inhibition of purified Photinus pyralis luciferase – biochemical, luminescence, purified enzyme, 2006 set, primary screen (AID 1141).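 Further: cell-free assay with purified firefly luciferase at 100 ng per well in PBS; test concentration not given here.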 Conditions: purified firefly luciferase, SteadyGlo luminescence, 30 min; higher = more signal, called active from +8 up or from −8 down.
The subject of assay [10] is Wnt5a (protein binding on small-molecule microarray). In words: small molecules binding Wnt5a protein – biophysical, small-molecule microarray, 635/667 nm fluorescence, primary screen (AID 1142).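 Further: fluorescence read at 667 nm with signal to noise per printed feature.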 Conditions: 635 nm fluorescence, higher = more signal.
Assay [11] is described as follows: ATP-based viability of Huh7 replicon cells – cell-based, CellTiter-Glo luminescence, basal, 48 h, cytotoxicity control for HCV replication inhibitor project, primary screen (AID 1143).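 Further: Huh7 hepatoma cells carrying a hepatitis C replication reporter with no stimulus; test concentration not given here.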 The note with it: higher = more signal, called active from +8 up or from −8 down.
Assay [12] can be described thus: Pseudomonas biofilm growth suppression – PAO1 strain, BacTiter-Glo luminescence, LB-PBS, primary screen (AID 1144). Conditions: P. aeruginosa PAO1 biofilm, 12 h, higher = more signal.
Assay [13] in a line: basal CRE-LacZ reporter activity in PC12 – cell-based, unstimulated, primary screen (AID 1145). The note with it: no forskolin, luminescence, 4.5 h, higher = more signal, called active from +8 up or from −8 down.
The nature of assay [14]: forskolin-driven CRE-LacZ activity in PC12 – cell-based, CRE-LacZ reporter, forskolin-stimulated, primary screen (AID 1146).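 Further: PC12 cells with 6xCRE LacZ reporter stimulated by forskolin 10 µM; beta-galactosidase reporter signal reflecting CREB driven transcription.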 Conditions: luminescence, 4.5 h, higher = more signal, called active from +8 up or from −8 down.
Assay [15] has as its target Streptavidin (Streptomyces avidinii) (UniProt P22629). The assay is described as follows: compounds binding control protein streptavidin – biophysical, small-molecule microarray, 635/667 nm fluorescence, artefact control for SMM compound annotation, primary screen (AID 1147).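 Further: signal reflects streptavidin binding to arrayed compounds as a control protein.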 Conditions: higher = more signal.
Assay [16] is described as follows: probe aInhba binding on compound microarray – biochemical, small-molecule microarray, 635/667 nm fluorescence, primary screen (AID 1148).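 Further: score merges 667nm spot fluorescence with signal-to-noise for antibody binding to printed compounds.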 Conditions: higher = more signal.
The target of assay [17] is Torsin-1A (Homo sapiens) (UniProt O14656). The assay is described as follows: TOR1A wild-type binding on microarray – cell lysate, small-molecule microarray, lysate, 635/667 nm, primary screen (AID 1149). The note with it: COS7 hTOR1A-WT lysate, 635 nm fluorescence, higher = more signal.
Assay [18] shares this target. In words: torsin A mutant lysate binding on microarrays – cell lysate, small-molecule microarray, COS7 lysate, 635/667 nm fluorescence, primary screen (AID 1150).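 Further: score pools 667 nm emission and signal to noise measuring lysate protein binding.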 The note with it: COS7 hTOR1A mutant lysate, 635 nm fluorescence, higher = more signal.
Assay [19] has as its system Sonic hedgehog protein (Shh). In words: Sonic hedgehog microarray binding compounds – biochemical, small-molecule microarray, 635/667 nm fluorescence, primary screen (AID 1151).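 Further: Shh protein binding to compounds spotted on small-molecule microarray slides; score combines spot fluorescence intensity with signal-to-noise across triplicate slides.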 The note with it: 635 nm fluorescence, higher = more signal.

The source made the active and inactive calls. Unless noted, how the calls were made is not given here.

Chain of Fibroblast growth factor 2 (Homo sapiens) (P09038 whole entry, looked up): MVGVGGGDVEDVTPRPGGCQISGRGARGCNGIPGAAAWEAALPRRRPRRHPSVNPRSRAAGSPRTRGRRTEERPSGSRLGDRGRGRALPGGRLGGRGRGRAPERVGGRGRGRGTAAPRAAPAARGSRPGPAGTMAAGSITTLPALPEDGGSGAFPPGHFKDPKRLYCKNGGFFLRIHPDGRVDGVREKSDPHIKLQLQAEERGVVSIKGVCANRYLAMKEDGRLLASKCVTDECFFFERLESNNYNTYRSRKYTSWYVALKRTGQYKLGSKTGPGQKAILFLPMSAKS
Chain of Follistatin (Homo sapiens) (P19883 whole entry, looked up): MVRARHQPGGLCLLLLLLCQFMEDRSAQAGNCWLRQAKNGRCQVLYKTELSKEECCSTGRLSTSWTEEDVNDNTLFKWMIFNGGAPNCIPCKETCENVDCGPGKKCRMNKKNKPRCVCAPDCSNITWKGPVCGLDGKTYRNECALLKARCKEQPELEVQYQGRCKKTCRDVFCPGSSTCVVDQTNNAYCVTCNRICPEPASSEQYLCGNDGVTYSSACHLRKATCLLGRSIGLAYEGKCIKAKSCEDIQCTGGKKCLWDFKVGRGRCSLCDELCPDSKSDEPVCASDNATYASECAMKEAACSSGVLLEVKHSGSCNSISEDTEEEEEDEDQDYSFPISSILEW
Chain of Torsin-1A (Homo sapiens) (O14656 whole entry, looked up): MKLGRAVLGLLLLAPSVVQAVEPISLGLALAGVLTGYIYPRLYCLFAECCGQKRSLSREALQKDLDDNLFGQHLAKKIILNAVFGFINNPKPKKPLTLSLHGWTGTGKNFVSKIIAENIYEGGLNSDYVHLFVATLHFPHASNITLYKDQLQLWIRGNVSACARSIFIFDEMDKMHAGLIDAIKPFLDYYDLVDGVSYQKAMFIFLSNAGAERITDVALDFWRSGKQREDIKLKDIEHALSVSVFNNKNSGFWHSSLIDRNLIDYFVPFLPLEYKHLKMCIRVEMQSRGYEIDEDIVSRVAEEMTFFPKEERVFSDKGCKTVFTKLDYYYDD
Chain of Luciferin 4-monooxygenase (Photinus pyralis) (P08659 whole entry, looked up): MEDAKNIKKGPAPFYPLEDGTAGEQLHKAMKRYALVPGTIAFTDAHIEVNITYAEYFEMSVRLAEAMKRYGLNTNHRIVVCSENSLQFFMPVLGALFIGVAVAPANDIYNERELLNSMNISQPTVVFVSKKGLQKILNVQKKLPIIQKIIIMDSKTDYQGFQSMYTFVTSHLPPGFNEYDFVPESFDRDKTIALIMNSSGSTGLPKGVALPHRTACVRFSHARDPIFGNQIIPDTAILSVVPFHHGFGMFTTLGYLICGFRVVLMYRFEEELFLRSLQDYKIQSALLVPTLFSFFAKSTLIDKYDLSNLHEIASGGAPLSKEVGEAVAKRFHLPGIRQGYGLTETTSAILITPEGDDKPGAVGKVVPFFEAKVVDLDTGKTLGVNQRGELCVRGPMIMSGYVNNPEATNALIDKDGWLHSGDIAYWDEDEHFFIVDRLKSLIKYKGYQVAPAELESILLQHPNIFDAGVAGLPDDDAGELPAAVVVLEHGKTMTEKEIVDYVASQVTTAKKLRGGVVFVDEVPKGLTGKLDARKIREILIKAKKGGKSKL
Chain of Streptavidin (Streptomyces avidinii) (P22629 whole entry, looked up): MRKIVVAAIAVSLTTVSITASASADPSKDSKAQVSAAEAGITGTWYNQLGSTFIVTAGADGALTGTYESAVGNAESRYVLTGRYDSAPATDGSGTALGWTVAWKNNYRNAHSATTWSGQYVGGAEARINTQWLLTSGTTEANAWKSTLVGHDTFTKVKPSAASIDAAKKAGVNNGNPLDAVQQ
Chain of Focal adhesion kinase 1 (Homo sapiens) (Q05397 whole entry, looked up): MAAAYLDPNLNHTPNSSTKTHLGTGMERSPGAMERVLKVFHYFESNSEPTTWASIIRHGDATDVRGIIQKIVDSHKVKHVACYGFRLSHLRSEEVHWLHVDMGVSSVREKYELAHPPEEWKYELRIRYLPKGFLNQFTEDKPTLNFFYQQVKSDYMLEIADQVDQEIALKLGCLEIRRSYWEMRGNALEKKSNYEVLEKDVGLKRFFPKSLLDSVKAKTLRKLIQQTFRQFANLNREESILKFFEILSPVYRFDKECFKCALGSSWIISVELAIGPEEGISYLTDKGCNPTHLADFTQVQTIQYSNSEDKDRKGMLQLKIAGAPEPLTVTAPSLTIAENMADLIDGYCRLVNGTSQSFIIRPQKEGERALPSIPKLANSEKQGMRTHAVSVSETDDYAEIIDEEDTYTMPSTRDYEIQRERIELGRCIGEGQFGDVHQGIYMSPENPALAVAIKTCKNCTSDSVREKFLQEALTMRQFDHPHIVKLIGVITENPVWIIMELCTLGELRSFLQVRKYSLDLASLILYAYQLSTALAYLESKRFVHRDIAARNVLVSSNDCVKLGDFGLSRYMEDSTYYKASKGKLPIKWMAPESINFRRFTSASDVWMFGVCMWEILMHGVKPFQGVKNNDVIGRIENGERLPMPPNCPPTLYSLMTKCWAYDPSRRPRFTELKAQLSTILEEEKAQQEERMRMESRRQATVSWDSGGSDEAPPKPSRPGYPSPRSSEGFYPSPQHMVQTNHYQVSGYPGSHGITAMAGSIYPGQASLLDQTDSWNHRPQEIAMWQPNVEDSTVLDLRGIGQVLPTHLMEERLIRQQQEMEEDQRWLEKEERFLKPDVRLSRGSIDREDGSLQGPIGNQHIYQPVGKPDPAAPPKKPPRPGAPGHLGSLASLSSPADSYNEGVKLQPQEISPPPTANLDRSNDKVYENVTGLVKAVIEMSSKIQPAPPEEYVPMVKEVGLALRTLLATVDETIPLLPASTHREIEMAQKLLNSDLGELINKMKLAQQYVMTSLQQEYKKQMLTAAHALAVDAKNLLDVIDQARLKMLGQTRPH

For `C=CCNC(=O)[C@@H]1[C@H]2C(=O)O[C@H](c3ccccc3)[C@H](c3ccccc3)N2[C@H](c2ccc(OCCO)cc2)[C@@]12C(=O)Nc1ccc(C#CC3=CCCCC3)cc12`, the composite z-score in assay [1] worked out at 1.15; in [2], 1.23; in assay [3], 1.08; in [4], 0.972; in [5] it was 1.1; in assay [6] it was 0.582. The composite z-score in the assay on Lefty1 was 1.11; in assay [8] it was 0.898; in assay [10], 0.257; in assay [15] it was 1.06; in [16], 0.0502; with Torsin-1A (Homo sapiens) [17], 0.707. In addition, the figures for the composite z-score (with Torsin-1A (Homo sapiens) [18]; in assay [19]) were 0.531 and 1.66, respectively. For the same compound, the z-score in assay [7] was -1.56; in assay [9], -0.806 (inactive); in [11], -4.25 (inactive); in assay [12] it was -0.188 (inactive); in assay [13], 0.299 (inactive); in assay [14] it was -0.0321 (inactive).
In the case of `C=C(C(=O)CC[C@@H](OC(=O)c1ccccc1-c1ccccc1C(=O)O)c1ccc(OCCO)cc1)C(C)C`, the composite z-score in assay [1] is 1.19; in assay [2], 0.977; in [3], -0.118; in [4] it was 0.691; in assay [5] it was 1.2; in [6] it was 1.77. Moreover, the composite z-score was 1.26 with Lefty1; 0.889 in assay [8]; 1.04 in [10]; 0.0206 in [15]; -0.0468 in assay [16]; -0.13 with Torsin-1A (Homo sapiens) [17]. The composite z-score in the assay with Torsin-1A (Homo sapiens) [18] stood at 0.261; in assay [19], 2.1. For the same compound, the z-score was 0.58 in assay [7]; -2.66 (inactive) in assay [9]; 0.0006 (inactive) in assay [11]; -0.367 (inactive) in [12]; 3.88 (inactive) in assay [13]; 2.07 (inactive) in [14].
With `O=C(NC1CC1)[C@@H]1c2ccccc2C(=O)N(C2CCCCC2)[C@H]1c1ccc(CO)cc1`, the composite z-score in assay [1] is 1.86; in assay [2], 1.15; in assay [3], 0.498; in [4] it was -0.518; in assay [5], 0.27; in assay [6], -0.027. Moreover, the composite z-score was -0.413 with Lefty1; 0.063 in assay [8]; 0.0033 in [10]; -0.104 in assay [15]; -0.221 in [16]; -0.164 with Torsin-1A (Homo sapiens) [17]. Further, the composite z-score was 0.324 in the assay with Torsin-1A (Homo sapiens) [18] and -0.118 in assay [19]. Moreover, the z-score in assay [7] is 0.116; in assay [9], 0.0436 (inactive); in assay [11] it was -1.49 (inactive); in [12] it was 0.446 (inactive); in [13], -0.0259 (inactive); in assay [14], -0.592 (inactive).
In the case of `Cc1ccc(S(=O)(=O)N2[C@@H](c3ccccc3)C(C(=O)O)=C[C@H]2C(C)(C)C)cc1`, the composite z-score in assay [1] was 1.43; in assay [2], 1.18; in assay [3] it was 1.31; in assay [4] it was 0.651; in [5], 0.804; in assay [6], -0.0977. The composite z-score in the assay with Lefty1 is 0.576; in [8], 1.31; in assay [10] it was 0.211; in [15], 1.52; in assay [16] it was 0.209; in the assay with Torsin-1A (Homo sapiens) [17], 0.391. Moreover, the composite z-score with Torsin-1A (Homo sapiens) [18] came to 0.985; in [19], 0.719. The z-score in assay [7] was -1.04; in assay [9] it was 1.19 (inactive); in [11], -1.23 (inactive); in [12], 0.137 (inactive); in assay [13] it was 0.238 (inactive); in [14], 0.926 (inactive).
For the compound `C=CCNC(=O)[C@H]1[C@@H]2C(=O)O[C@@H](c3ccccc3)[C@@H](c3ccccc3)N2[C@@H](c2ccc(O)cc2)[C@]12C(=O)N(C(=O)OCCOC)c1ccc(C#Cc3ccc(OC)cc3)cc12`, the composite z-score in [1] was 0.91; in assay [2] it was 1.13; in assay [3], 0.319; in [4], 0.658; in assay [5], 0.751; in [6], 0.817. Moreover, the composite z-score with Lefty1 was 0.402; in assay [8] it was 0.58; in assay [10], 0.334; in [15], 0.21; in assay [16], 0.153; with Torsin-1A (Homo sapiens) [17] it was 0.0502. The composite z-score in the assay with Torsin-1A (Homo sapiens) [18] turned out to be 0.651; in assay [19], 1.21. For the same compound, the z-score is -1.33 in assay [7]; 0.39 (inactive) in assay [9]; -2.17 (inactive) in [11]; 0.649 (inactive) in assay [12]; -0.195 (inactive) in assay [13]; 1.43 (inactive) in assay [14].
